What all share (format): functional
In experiment [1] the test system is Plasmodium falciparum. Briefly: GSK_TCMDC: Inhibition of Plasmodium falciparum 3D7 in whole red blood cells, using parasite LDH activity as an index of growth. Test compounds present at 2uM.
Experiment [2] deals with Plasmodium falciparum. Description: GSK_TCMDC: Inhibition of Plasmodium falciparum Dd2 in whole red blood cells, using parasite LDH activity as an index of growth. Test compounds present at 2uM.
Experiment [3] concerns HepG2. Description: GSK_TCMDC: Percent inhibition of human HepG2 cell line. Test compounds present at 10uM.

A word on the Inhibition: it is the drop in the measured response relative to a control, in per cent. A higher Inhibition goes with a response far below the control. In the case of `CC(=O)Nc1ccc(CN(Cc2cccc(OC(C)(C)C)c2)Cc2ccc3c(c2)OCCO3)cc1`, the Inhibition in experiment [1] came out at 95%; in experiment [2], 96%; in experiment [3], 0%.
`CCCNCc1ccc(-c2ccc(CN(CCOC)C(=O)COc3ccccc3Cl)cc2)nc1.O=C(O)C(F)(F)F`: the figures for the Inhibition in experiment [1], in experiment [2] and in experiment [3] were 96%, 29% and 0%, respectively.
Taken in the same sequence, the figures for `OC(CNc1ccnc(Nc2cccc(Cl)c2)n1)c1cccc(C(F)(F)F)c1` (stereo not drawn) were 100%, 98% and 11%.
Taken in the same sequence, the figures for `O=c1ccc2ccc(F)cc2n1CCN1CCC(NCc2ccc(-c3ccccn3)s2)CC1` were 98%, 30% and 0%.
Taken in the same sequence, the figures for `CCn1c(SCc2ccccc2)nc2c1c(=O)[nH]c(=O)n2C` were 96%, 30% and 1%.
On to `Fc1ccc(-c2cc3ncnc(N4CCN(CCN5CCCC5)CC4)c3s2)cc1`, for which the Inhibition in experiment [1] is 98%; in experiment [2], 40%; in experiment [3], 25%.
In the same order, the values of `O=C(NC(Nc1ccc([N+](=O)[O-])cc1)C(Cl)(Cl)Cl)c1cccc(Cl)c1` (stereo not drawn) are 92%, 17% and 0%.
With `Cc1noc(-c2ccccc2)c1CN1CCCC2(CC(C(=O)NCc3cccc(F)c3F)=NO2)C1.O=C(O)C(F)(F)F` (stereo not drawn), the Inhibition amounted to 85% in experiment [1], 28% in experiment [2] and 0% in experiment [3].
In the same order, the values of `COc1ccc(-c2ccc(NC(=O)c3cccc(Cl)c3)c(F)c2)cc1CN1CCCN(C)CC1.O=C(O)C(F)(F)F` are 100%, 42% and 43%.
In the same order, the values of `COc1ccc2nccc([C@@H](O)CN3CCC(NS(=O)(=O)c4cc(Br)c(Br)s4)CC3)c2c1` are 92%, 36% and 14%.
In the case of `O=C(/C=C/c1ccc(Cl)c(Cl)c1)N1CCC(CCN2CCC(c3c[nH]c4ccncc34)CC2)CC1`, the Inhibition in experiment [1] was 100%; in experiment [2] it was 70%; in experiment [3], 13%.
As for `CN1CCCN(Cc2ccc(-c3cccc(NC(=O)c4cccc(Cl)c4)c3)cc2)CC1.O=C(O)C(F)(F)F`, the Inhibition in experiment [1] was found to be 100%; in experiment [2], 32%; in experiment [3], 33%.
With `Cc1ccc(S(=O)(=O)N(C)c2ccccc2C(=O)Nc2ccccc2Oc2ccccc2)cc1`, the values for the Inhibition in experiment [1], in experiment [2] and in experiment [3] were 98%, 90% and 5%, respectively.
Take `Cc1cccc2nc(-c3ccc(-c4ccc(CN5CCN(CCO)CC5)cc4)s3)[nH]c12.O=C(O)C(F)(F)F`: the values for the Inhibition in experiment [1], in experiment [2] and in experiment [3] were 92%, 47% and 34%, respectively.
For the compound `Cc1cc(N)nc2ccc(-c3ccc(CCN)cc3)cc12`, the Inhibition is listed as 100% in experiment [1], 48% in experiment [2] and 31% in experiment [3].
Taken in the same sequence, the figures for `CN(C)CCNCc1ccc(-c2ccc3c(Nc4ccc(Oc5ccccc5)cc4)ccnc3c2)o1` were 100%, 99% and 19%.
As to `COc1cc(C)cc(CN2CCC(Cc3ccccc3)CC2)c1O`, the Inhibition turned out to be 97% in experiment [1], 94% in experiment [2] and 35% in experiment [3].
Take `Cc1cc(C)c(S(=O)(=O)N2CCCCC(c3cccc(C(F)(F)F)c3)=N2)c(C)c1`: the Inhibition worked out at 94% in experiment [1], 95% in experiment [2] and 0% in experiment [3].
On to `FC(F)(F)c1cccc(Nc2nc(-n3ccnc3)nc(-n3ccnc3)n2)c1`, for which the Inhibition in experiment [1] was 97%; in experiment [2] it was 9%; in experiment [3], 5%.
As for `Cn1ccnc1CCC(=O)Nc1ccc(Cl)cc1C(=O)Nc1ccc(Cl)cc1`, the Inhibition in experiment [1] is listed as 92%; in experiment [2] it was 3%; in experiment [3], 28%.
In the case of `CC(C)(C)c1ccc(CN2CCC(NC(=O)c3ccc(-c4ccccc4Cl)s3)CC2)cc1.O=C(O)C(F)(F)F`, the Inhibition in experiment [1] was found to be 84%; in experiment [2] it was 29%; in experiment [3] it was 36%.
In the same order, the values of `COC(=O)C1=C(C)NC2=C(C(=O)CC(c3ccc(OC)c(OC)c3)C2)C1c1cccc(O)c1` (stereo not drawn) are 99%, 69% and 2%.
`N#Cc1cccc(Nc2nccc(Nc3ccc(Oc4ccccc4)cc3)n2)c1`: the Inhibition was 94% in experiment [1], 17% in experiment [2] and 12% in experiment [3].
For the compound `CCNc1cc(C(=O)N[C@@H](Cc2ccccc2)[C@H](O)CN[C@H](C)c2ccccc2)cc(N2CCCC2=O)c1`, the values for the Inhibition in experiment [1], in experiment [2] and in experiment [3] were 97%, 99% and 0%, respectively.
On to `CN1CCc2cc(Br)c(O)cc2C1Cc1ccccc1Cl.Cl` (stereo not drawn), for which the figures for the Inhibition in experiment [1], in experiment [2] and in experiment [3] were 98%, 88% and 2%, respectively.
Taken in the same sequence, the figures for `COc1cc(NC(=O)/C=C/c2cc(F)cc(F)c2F)cc(OCCN2CCN(CCN3CCOCC3)CC2)c1.O=C(O)C(=O)O` were 100%, 94% and 21%.
Turning to `O=C(NOCCCCOc1ccc(Cl)c(Cl)c1)c1ccccc1`, the Inhibition in experiment [1] was determined as 98%; in experiment [2], 1%; in experiment [3], 2%.
Consider `Cc1c(NCCCNCc2cc(Cl)cc(Cl)c2Cl)[nH]c2ccccc2c1=O.Cl`, for which the Inhibition amounted to 100% in experiment [1], 86% in experiment [2] and 35% in experiment [3].
Taken in the same sequence, the figures for `CN(C)CCOc1cc(NC(=O)Nc2ccc(-c3ccncc3)c(Cl)c2)ccc1I` were 100%, 100% and 43%.
With `Cc1[nH]c(C)c(-c2ccc(/C=C/c3ccccn3)cc2)c(=O)c1Cl`, the Inhibition in experiment [1] was found to be 97%; in experiment [2] it was 96%; in experiment [3], 0%.
In the same order, the values of `Br.CCCC1N=C(N)N=C(N)N1c1ccc(CC)cc1` (stereo not drawn) are 94%, 4% and 11%.
Regarding `CN1CCC(C(=O)N(Cc2ccc(-c3ccc(CNCCc4ccc(S(C)(=O)=O)cc4)cn3)cc2)Cc2ccc3c(c2)OCO3)CC1.O=C(O)C(F)(F)F`, the Inhibition in experiment [1] is reported as 91%; in experiment [2], 51%; in experiment [3], 16%.
In the case of `O=C(O)C(F)(F)F.Oc1ccc(CCNc2nc(NCc3ccccc3-c3ccccc3)nc(N3CCCNCC3)n2)cc1`, the results for the Inhibition in experiment [1], in experiment [2] and in experiment [3] were 95%, 20% and 26%, respectively.
In the same order, the values of `CC(C)(C)CC(C)(C)c1ccc(O)c(CNC2CCCCC2)c1.Cl` are 98%, 99% and 92%.
Taken in the same sequence, the figures for `CC(C)NCc1ccc(OCc2cccc(COc3ccc(CNC(C)C)cc3I)c2)c(I)c1.Cl` were 100%, 92% and 100%.
As to `CCN(CCNc1nc(NCCc2cnc[nH]2)nc(N(CCC#N)Cc2ccccc2)n1)c1cccc(C)c1`, the figures for the Inhibition in experiment [1], in experiment [2] and in experiment [3] were 100%, 92% and 13%, respectively.
As to `NC1CCN(Cc2ccc(-c3ccc(-c4nc5ccccc5[nH]4)cc3)cc2)C1.O=C(O)C(F)(F)F` (stereo not drawn), the Inhibition in experiment [1] is recorded as 100%; in experiment [2] it was 100%; in experiment [3], 34%.
Consider `CCOc1cc(C(=O)N[C@@H](Cc2ccccc2)[C@H](O)CNCc2cc(OC)cc(OC)c2)cc(N2CCCS2(=O)=O)c1.Cl`, for which the Inhibition is listed as 94% in experiment [1], 66% in experiment [2] and 0% in experiment [3].
In the same order, the values of `COc1ccc(Br)cc1/C=C/C(=O)Nc1cccc(C2CCCN(C)C2)c1.O=CO` (stereo not drawn) are 99%, 30% and 12%.
Taken in the same sequence, the figures for `Cc1cccc2nc(-c3cccc(-c4cccc(C(=O)NCCN5CCCC5)c4)c3)[nH]c12` were 100%, 75% and 21%.
In the same order, the values of `CCN(C(=O)CSc1cc(C)c2cc(C)cc(C)c2n1)C1CCS(=O)(=O)C1` (stereo not drawn) are 97%, 82% and 5%.
With `COc1cc(CNCCCNc2cc(=O)c3ccccc3[nH]2)c2c(c1)C(C)CN2C(=O)OC(C)(C)C` (stereo not drawn), the Inhibition in experiment [1] is 96%; in experiment [2], 87%; in experiment [3], 0%.
Taken in the same sequence, the figures for `Fc1ccc2[nH]c(-c3ccc(-c4ccc(CN5CCCCC5)cc4)s3)nc2c1.O=C(O)C(F)(F)F` were 92%, 100% and 42%.
As to `COc1cccc(Nc2c(C(N)=O)cnc3ccc(-c4ccccc4)cc23)c1`, the Inhibition in experiment [1] is listed as 98%; in experiment [2], 99%; in experiment [3] it was 2%.
With `Nn1c(=O)oc2ccc(Cl)cc2c1=O`, the Inhibition in experiment [1] stood at 97%; in experiment [2] it was 96%; in experiment [3] it was 4%.
As to `Cc1cc(NC(=O)c2ccsc2)ccc1OC1CCN(Cc2ccc(F)cc2)CC1.O=C(O)C(F)(F)F`, the Inhibition in experiment [1] is on record as 83%; in experiment [2], 47%; in experiment [3], 9%.
`O=C(NCC1CCN(Cc2ccc(F)cc2)C1)c1cc(-c2cccc(C(F)(F)F)c2)cs1.O=C(O)C(F)(F)F` (stereo not drawn): the Inhibition in experiment [1] is listed as 93%; in experiment [2] it was 18%; in experiment [3], 38%.
In the same order, the values of `CC(C)c1ccc(CN2CCC(CNC(=O)c3cc(-c4ccc(N(C)C)cc4)cs3)C2)cc1.O=C(O)C(F)(F)F` (stereo not drawn) are 83%, 32% and 36%.
Taken in the same sequence, the figures for `Cc1ccc(N2C(=O)C3C(C2=O)C2(c4ccccc4)C(=O)C3(c3ccccc3)C(c3ccccc3)=C2c2ccccc2)c(C)c1` (stereo not drawn) were 96%, 96% and 3%.
Turning to `CC(C)c1ccc(NC(=O)c2ccc(CN3CCCN(Cc4cccc(O)c4)CC3)cc2)cc1.O=C(O)C(F)(F)F`, the Inhibition in experiment [1] worked out at 100%; in experiment [2] it was 58%; in experiment [3], 51%.
On to `CC(C)(C)OC(=O)NCc1ccc(Nc2nnc(-c3cccc(OCC(=O)NCc4cc(C(F)(F)F)cc(C(F)(F)F)c4)c3)o2)cc1`, for which the Inhibition in experiment [1] came to 90%; in experiment [2], 19%; in experiment [3], 32%.
Taken in the same sequence, the figures for `Oc1cc(Nc2ccnc3cc(I)ccc23)ccc1F` were 99%, 99% and 0%.
For the compound `O=C(O)C(F)(F)F.OCC1CCN(Cc2cccc(-c3ccc(-c4nc5cc(F)ccc5[nH]4)cc3)c2)CC1`, the Inhibition stood at 100% in experiment [1], 86% in experiment [2] and 11% in experiment [3].
Take `O=C(/C=C/c1ccc(Cl)c(Cl)c1)NCCCCCN1CCCN(C(=S)Nc2ccc(Cl)c(Cl)c2)CC1`: the Inhibition in experiment [1] was 96%; in experiment [2] it was 0%; in experiment [3], 16%.
In the same order, the values of `CO/C(=C\C=C\c1cc2cc(Cl)c(Cl)cc2[nH]1)C(=O)NCCCN1CC(C)N(C)CC1C` (stereo not drawn) are 92%, 73% and 38%.
Consider `Cc1cccc2nc(-c3cccc(-c4cccc(NC(=O)C(C)CN5CCN(C)CC5)c4)c3)[nH]c12` (stereo not drawn), for which the Inhibition in experiment [1] is 99%; in experiment [2], 99%; in experiment [3], 17%.
On to `CC(C)C1C(=O)N(S(C)(=O)=O)C2CCN(C(=O)c3ccc(CN4CCCCC4)c([N+](=O)[O-])c3)C12.Cl` (stereo not drawn), for which the Inhibition in experiment [1] is 100%; in experiment [2], 100%; in experiment [3], 10%.
Regarding `Cc1cccc2nc(-c3ccc(-c4cccc(NC(=O)Nc5ccc(F)c(F)c5F)c4)cc3)[nH]c12`, the Inhibition was 100% in experiment [1], 89% in experiment [2] and 40% in experiment [3].
In the case of `Cc1cc(Nc2ccc(C)c(Cl)c2)n2ncnc2n1`, the Inhibition in experiment [1] is listed as 98%; in experiment [2] it was 91%; in experiment [3] it was 6%.
Taken in the same sequence, the figures for `CCC(=O)N(c1ccccc1)C1CCN(CCCC(NC(=O)c2cc(C(F)(F)F)cc(C(F)(F)F)c2)c2ccc(Cl)c(Cl)c2)CC1` (stereo not drawn) were 96%, 57% and 24%.
Taken in the same sequence, the figures for `Fc1ccc(Nc2ccnc3cc(I)ccc23)c(Cl)c1` were 95%, 24% and 35%.
